# In PubChem BioAssay AID1751 (National Center for Advancing Translational Sciences (NCATS), 2009):
# Values joined by “and” are separate entries in the source; they are usually repeats but may differ in a detail not shown here. Identical values can stand only once. Records with an inconclusive call do not appear. Active and inactive are the calls of the source. Calls follow the shape of the dose curve; as a rule, active = well fitted activation curve with a large enough effect; inconclusive = small, poorly fitted or top-dose-only effect; inactive = no such curve, though single readings can be large or run the other way.
# Target: Pyruvate kinase PKM (Homo sapiens) (UniProt P14618)
# Assay: Confirmation Concentration-Response Assay for Activators of Human Muscle isoform 2 Pyruvate Kinase
# Settings: purified hPK-M2, Kinase-Glo ATP luminescence, 1 h; series mostly up to 57.5 µM
# Source text: NIH Chemical Genomics Center [NCGC] Matthew G. Vander Heiden, M.D., Ph.D. [Harvard Medical School, 77 Avenue Louis Pasteur, Boston, MA 02115] MLPCN Grant: 1 R03 MH085679-01 NCGC Assay Overview: Human pyruvate kinase muscle 2 (hPK-M2) enzyme was supplied as a highly purified (>95% pure) preparation from Harvard Medical School and assayed for its ability to generate ATP from ADP using phosphoenolpyruvate (PEP) as a substrate. ATP generation was detected in a coupled reaction by luciferase-mediated luminescence, an ATP-dependent process. Pyruvate kinase substrates, PEP and ADP, were present in the assay at Km and approximately 10-fold below Km respectively. The enzyme was assayed at an intermediate level of activity to screen for both inhibitors and activators.
# NCGC Assay Protocol Summary: Three uL of substrate mix (at r.t.) in assay buffer (50 mM Imidazole pH7.2, 50 mM KCl, 7 mM MgCl2, 0.01% Tween 20, 0.05% BSA) was dispensed into white solid bottom 1,536 well microtiter plates so that the final concentrations of substrates in the assay were 0.1 mM ADP and 0.5 mM PEP. 23 nL of compound were delivered by a pin tool and 1 uL of enzyme mix (final concentration of 0.1 nM) in assay buffer (4 degree Celsius) was added. Plates were incubated at room temperature for 1 hour. Two uL of detection mix (Kinase-Glo, Promega; at 4 degree Celsius protected from light) was added and luminescence read by a ViewLux (Perkin Elmer) at 1 second exposure/plate. Data were normalized to the uninhibited (column 3) and AC100 inhibition (no enzyme in column 2). To monitor activation, the first column contained a titration of the activator, NCGC00031955-03 (16-point 1:2 dilutions in duplicate starting at 57 uM) and the first 16 rows of column 4 contained 57 uM of NCGC00031955-03.
# Chain of Pyruvate kinase PKM (Homo sapiens) (P14618 whole entry, looked up, canonical isoform): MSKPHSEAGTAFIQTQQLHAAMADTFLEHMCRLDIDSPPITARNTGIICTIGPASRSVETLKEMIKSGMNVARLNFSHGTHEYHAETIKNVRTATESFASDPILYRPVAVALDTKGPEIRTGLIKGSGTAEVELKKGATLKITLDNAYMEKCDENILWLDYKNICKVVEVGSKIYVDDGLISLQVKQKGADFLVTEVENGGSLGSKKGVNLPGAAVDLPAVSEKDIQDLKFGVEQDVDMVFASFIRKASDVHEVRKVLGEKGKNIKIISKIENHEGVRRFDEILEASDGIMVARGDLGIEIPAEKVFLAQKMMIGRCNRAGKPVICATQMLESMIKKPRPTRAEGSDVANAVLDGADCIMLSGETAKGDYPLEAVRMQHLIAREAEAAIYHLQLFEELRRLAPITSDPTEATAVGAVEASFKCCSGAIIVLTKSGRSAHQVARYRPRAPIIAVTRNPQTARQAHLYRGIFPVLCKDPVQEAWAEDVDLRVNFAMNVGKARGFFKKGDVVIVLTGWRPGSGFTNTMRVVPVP
row,Structure (SMILES),Potency
1,Cn1c2ccsc2c2ncn(Cc3ccccc3F)c(=O)c21,17900 nM (active)
2,Cc1ccc(NS(=O)(=O)c2ccc3c(c2)CCC(=O)N3)cc1C,163 nM (active)
3,O=S(=O)(c1c(F)cccc1F)C1CCN(S(=O)(=O)c2ccc3c(c2)OCCO3)CC1,201 nM (active)
4,Cc1nc2ccc(S(=O)(=O)N3CCN(S(=O)(=O)c4c(F)cccc4F)CC3)cc2s1,63.5 nM (active)
5,CSc1cc2c(s1)c1cnn(Cc3ccccc3F)c(=O)c1n2C,14.2 nM (active)
6,O=S(=O)(NC1CCC(NS(=O)(=O)c2c(F)cccc2F)CC1)c1ccc2c(c1)OCCO2 (stereo not given),1.27 µM (active) and 22.5 µM (active)
7,O=S(=O)(c1ccccc1)N1CCN(S(=O)(=O)c2ccc3c(c2)OCCO3)CC1,160 nM (active)
8,Cc1cc2c(s1)c1cnn(Cc3ccccc3F)c(=O)c1n2C(C)C,inactive
9,O=C(c1ccc2c(c1)OCCO2)N1CCN(S(=O)(=O)c2c(F)cccc2F)CC1,inactive
10,Nc1cccc(-c2cn3cc(C(F)(F)F)cc(Cl)c3n2)c1,inactive
11,Cc1cc2c(s1)c1cnn(Cc3cccc(Cn4ncc5c6sc(C)cc6n(C)c5c4=O)c3F)c(=O)c1n2C,16000 nM (active)
12,O=S(=O)(c1ccc2c(c1)OCCO2)N1CCN(S(=O)(=O)c2ccccn2)CC1,505 nM (active)
13,Cc1cc2c(s1)c1cnn(Cc3ccc(C)c(F)c3F)c(=O)c1n2C,56.6 nM (active)
14,O=S(=O)(c1ccc2c(c1)OCCO2)N1CCN(S(=O)(=O)c2c(F)cccc2F)CC1,35.7 nM (active)
15,O=S(=O)(c1ccc2c(c1)OCCO2)N1CCN(S(=O)(=O)c2ccccc2F)CC1,56.6 nM (active)
16,C[C@H]1CN(S(=O)(=O)c2ccc3c(c2)OCCO3)CCN1S(=O)(=O)c1c(F)cccc1F,8970 nM (active)
17,COc1ccc2nc3sc(C(=O)NCc4cccs4)c(N)c3cc2c1,inactive
18,O=C(/C=C/c1cccc(Cl)c1)c1nc2ccccc2[nH]1,inactive
19,C[C@@H]1CN(S(=O)(=O)c2c(F)cccc2F)CCN1S(=O)(=O)c1ccc2c(c1)OCCO2,1790 nM (active)
20,O=S(=O)(c1ccc2c(c1)OCCO2)N1CCN(S(=O)(=O)c2ccc(F)cc2F)CC1,63.5 nM (active)

row,Structure (SMILES),Potency
1,Cc1ccc(Cn2ncc3c4sc(C)cc4n(C)c3c2=O)c(C)c1,56.6 nM (active)
2,COc1ccc2c(c1)CCc1c(C(=O)NC3CCCCC3)noc1-2,inactive
3,Cc1cc2c(s1)c1cnn(Cc3ccc(C(F)(F)F)cc3F)c(=O)c1n2C,16000 nM (active)
4,C[C@@H]1CN(S(=O)(=O)c2ccc3c(c2)OCCO3)CCN1S(=O)(=O)c1c(F)cccc1F,2530 nM (active)
5,O=S(=O)(c1ccc2ccccc2c1)N1CCN(S(=O)(=O)c2c(F)cccc2F)CC1,56.6 nM (active)
6,Cc1sc2ncnc(OCC(=O)N3CCN(S(=O)(=O)c4ccc(Cl)cc4)CC3)c2c1C,inactive
7,CCn1c2cc(C)sc2c2cnn(Cc3ccccc3F)c(=O)c21,4010 nM (active)
8,O=S(=O)(NCC1CN(S(=O)(=O)c2ccc3c(c2)OCCO3)C1)c1c(F)cccc1F,4010 nM (active)
9,O=S(=O)(c1ccc2c(c1)OCCO2)N1CCN(S(=O)(=O)c2cccc[n+]2[O-])CC1,8970 nM (active)
10,Cn1c2cc(CO)sc2c2cnn(Cc3ccccc3F)c(=O)c21,28.4 nM (active)
11,COc1ccc(Cn2ncc3c4sc(C)cc4n(C)c3c2=O)cc1F,127 nM (active)
12,O=S(=O)(NC1CCN(S(=O)(=O)c2ccc3c(c2)OCCO3)C1)c1c(F)cccc1F (stereo not given),17900 nM (active)
13,Cc1ccc(Cn2ncc3c4sc(C)cc4n(C)c3c2=O)cc1,225 nM (active)
14,N#Cc1cc(-c2ccccc2)cnc1Sc1ccccc1,inactive
15,O=C1C(=C2SCCCS2)CC/C1=C\c1ccc(F)cc1,inactive
16,Cc1cc2c(s1)c1c(C)nn(Cc3ccccc3F)c(=O)c1n2C,20100 nM (active)
17,COC(=O)CSC1=NS(=O)(=O)c2ccccc21,inactive
18,Cc1ccc(S(=O)(=O)N2CCCN(S(=O)(=O)c3ccc4c(c3)OCCO4)CC2)cc1,398 nM (active)
19,O=S(=O)(NC1CCN(S(=O)(=O)c2ccc3c(c2)OCCO3)CC1)c1c(F)cccc1F,2530 nM (active)
20,O=C(CN1C(=O)N/C(=C\c2cccn2-c2cccc(C(=O)O)c2)C1=O)Nc1ccccc1F,inactive
